According to PubChem BioAssay AID602233 (National Center for Advancing Translational Sciences (NCATS), 2012):
Hit rate of the full screen: of about 380,000 compounds, about 170 (0.045%) were called active. The entries come from a sample that favours actives as a whole. A number with no mark means an inactive call. The call rests on the fitted dose curve; in most records, active means well fitted inhibition curve with a large enough effect; inconclusive means small, poorly fitted or top-dose-only effect; inactive means no such curve, though single readings can be large or run the other way.

Each compound was assayed against Phosphoglycerate kinase, glycosomal (Trypanosoma brucei brucei) (UniProt P07378) (assay: qHTS Assay to Find Inhibitors of Phosphoglycerate Kinase). Settings: PGK/GAPDH coupled, Kinase-Glo luminescence, 60 min; series mostly up to 57.5 µM; activity change, negative = inhibition: at the top concentration.
Phosphoglycerate kinase, glycosomal (Trypanosoma brucei brucei), sequence (P07378 whole entry, looked up): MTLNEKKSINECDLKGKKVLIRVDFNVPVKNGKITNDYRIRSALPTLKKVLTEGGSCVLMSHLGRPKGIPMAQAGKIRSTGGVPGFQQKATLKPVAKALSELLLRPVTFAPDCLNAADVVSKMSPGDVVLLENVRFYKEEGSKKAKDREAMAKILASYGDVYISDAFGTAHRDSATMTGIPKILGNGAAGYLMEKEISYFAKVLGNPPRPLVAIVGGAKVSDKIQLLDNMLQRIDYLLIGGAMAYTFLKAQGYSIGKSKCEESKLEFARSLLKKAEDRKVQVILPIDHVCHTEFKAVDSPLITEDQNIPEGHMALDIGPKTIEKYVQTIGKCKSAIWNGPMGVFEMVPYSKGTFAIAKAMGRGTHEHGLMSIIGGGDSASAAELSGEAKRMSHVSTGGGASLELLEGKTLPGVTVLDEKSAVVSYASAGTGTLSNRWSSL
Source text: Several species of the Trypanosomatidae family of parasitic protozoans cause a spectrum of diseases throughout the tropical and subtropical world. Sleeping sickness, caused by two subspecies of Trypanosoma brucei, is endemic to areas of sub-Saharan Africa, while Chagas disease, a manifestation of Trypanosoma cruzi infection, is prevalent throughout Central and South America. In addition, many species of Leishmania are responsible for a range of cutaneous and visceral diseases, causing ulcers, destructive lesions and kalaazar, a lethal infection of the viscera. Collectively, these organisms infect 30 million people worldwide (~500 million live in endemic areas), and account for ~130,000 deaths annually. Given their debilitating and prevalent nature, trypanosomatid parasites impose a heavy medical, economic and social burden on entire populations, primarily in the developing world. The problem is further exacerbated by the fact that existing treatments have progressed little in the past 50 years, and current drugs show high toxicity and poor efficacy. […] Blood-stream stages of T. brucei are entirely dependent on glycolysis as a source of ATP, and the tricarboxylic acid cycle and oxidative phosphorylation are both repressed. Glycolysis in axenically cultured T. cruzi, representing the intracellular pathogenic stage, is also essential for these parasites. […] Previous studies have shown that the glycolytic enzyme, phosphoglycerate kinase (PGK), is a viable target for drugs to kill these parasites. […] NIH Molecular Libraries Probe Production Network [MLPCN] NIH Chemical Genomics Center [NCGC] MLPCN Grant: R03 MH093212 PI Name: Malcolm Walkinshaw, University of Edinburgh
3ul of substrate/PGK buffer (columns 1,2,5-48) are dispensed into Greiner white solid bottom 1536-well assay plates; columns 3-4 receive only TEA buffer as 0x PGK controls. Compounds are then transferred via Kalypsys pin tool equipped with 1536-pin array (10nl slotted pins, V&P Scientific, San Diego, CA). Following addition of compound, 1ul of GAPDH (100nM final concentration, all columns) is added to initiate the reaction (this upstream coupling enzyme is necessary for in-well production of PGK substrate, 1,3-bisphosphoglycerate (1,3-BPG), which is unstable and not commercially available). The plates are then incubated at room temperature for 60 minutes. Kinase-Glo Plus reagent is added (2ul) and plates incubated for 10 minutes, before being transferred to a ViewLux high-throughput CCD imager (PerkinElmer) wherein single end-point measurements of luminescence are acquired using a clear filter. All reagents are diluted in an assay buffer consisting of 100mM TEA (pH 7.6), 5mM MgCl2 and 0.01% Tween-20.
Further: nearly all actives have a fitted effect of over 60% in size.
Potency means the concentration at half of the fitted maximal effect.

Row | SMILES | activity change, negative = inhibition [%] | outcome | Potency
1 | COc1ccc(S(=O)(=O)NCCSc2nnnn2-c2ccccc2)cc1 | -2.3 |  | 
2 | COc1cccc(NC(=O)N(Cc2cn(C)c3ccccc23)C2CCCCCC2)c1 | 1.22 |  | 
3 | Oc1ccccc1-c1nc2ccc(Cl)cn2c1Nc1ccc2c(c1)OCCO2 |  | inactive | 
4 | COc1ccc(NC(=O)CCNS(=O)(=O)c2ccc3c(c2)CCCC(=O)N3)cc1Cl | 0.351 |  | 
5 | O=C(Nc1nnc(C2CC(=O)N(c3ccc(Cl)cc3)C2)s1)c1ccco1 (stereo not drawn) | -4.59 |  | 
6 | Cc1c(CC(=O)N2CCN(C(=O)C3COc4ccccc4O3)CC2)c(=O)oc2c(O)c(O)ccc12 (stereo not drawn) |  |  | 8.91 µM (active)
7 | Cc1c(Cl)cccc1NC(=O)C(=O)NCCc1csc2nc(-c3ccccc3F)nn12 |  | inactive | 
8 | COC(=O)c1ccc(Cn2c(SCC(=O)N(C)c3ccccc3)nc3ccccc32)cc1 | -5.74 |  | 
9 | CCn1cc2nc(SCc3cccc(F)c3)n(CCc3ccccc3)c(=O)c2n1 | -9.15 |  | 
10 | CCCS(=O)(=O)c1ncc(Cl)c(C(=O)Nc2scc(-c3ccccc3)c2C(=O)OCC)n1 | -0.928 |  | 
11 | COc1ccccc1NC(=O)c1oc2ccccc2c1NC(=O)C(C)C | -7.07 |  | 
12 | COc1ccc(CCNc2ncnc3onc(-c4ccc(Cl)cc4)c23)c(OC)c1 | -1.45 |  | 
13 | O=C(Nc1ccc(C(=O)OCc2cc(=O)n3nc(C4CC4)sc3n2)cc1)c1ccc(F)cc1 |  | inactive | 
14 | CC(C)(C)OC(=O)N1CCC(c2c(C(=O)Nc3ccc4c(c3)OCO4)cnn2-c2ccccc2)CC1 | -5.35 |  | 
15 | COc1cc(CNC(=O)c2cc3n(n2)CCCN(Cc2cccc(F)c2)C3=O)cc(OC)c1OC | -5.91 |  | 
16 | COc1ccc(C2=CC(c3ccccc3Cl)n3nc(-c4ccc(Cl)cc4)nc3N2)cc1 (stereo not drawn) | 5.67 |  | 
17 | COc1ccc(-n2c(SCC(N)=O)nc3c(oc4ccccc43)c2=O)cc1 | 5.05 |  | 
18 | CCOc1ccc(C2CC(=O)c3c([nH]c(C(=O)OCc4ccccc4)c3C)C2)cc1 (stereo not drawn) | 2.31 |  | 
19 | CCCCCn1c(CCCNC(=O)c2ccccc2OC)nc2ccccc21 | 2.09 |  | 
20 | Cc1nc2ccccn2c(=O)c1NC(=O)c1c(F)cccc1F | -8.58 |  | 
21 | Cc1ccc(C(=O)N2c3ncnn3C3(CCCCC3)[C@@H]3CCCC[C@@H]32)cc1 | -3.66 |  | 
22 | CCOc1ccc(N(C)S(=O)(=O)c2cc(-c3cnc(C)o3)ccc2OC)cc1 | 2.21 |  | 
23 | COc1ccc(N2CCN(C(=O)c3c(C)oc4nc(C)nc(N5CCCC5)c34)CC2)cc1 | -3.22 |  | 
24 | CCOc1ccccc1NC(=O)Cn1c2ncccc2c(=O)n1-c1ccc(C)c(C)c1 | -2.74 |  | 

Row | SMILES | activity change, negative = inhibition [%] | outcome | Potency
25 | CCc1ccccc1NC(=O)c1cnn(-c2ccc(F)cc2)c1C1CCNCC1 | -3.07 |  | 
26 | CCOc1ccc(NC(=O)c2c(NC(=O)Cc3ccccc3)sc3c2CCCCC3)cc1 | 5.92 |  | 
27 | CCCCOc1ccc(NC(=O)c2cc3c(n(-c4ccc(Cl)cc4)c2=O)CCCC3=O)cc1 | -0.531 |  | 
28 | CCc1nnc(SCC(=O)Nc2cc(OC)ccc2OC)nc1CC | 0.423 |  | 
29 | COc1cccc(N2CCN(S(=O)(=O)c3cc(Br)cc4c3N(C(=O)C3CC3)CC4)CC2)c1 | -3.4 |  | 
30 | COc1ccccc1CNC(=O)CCCn1c(=O)c2ccccc2n(CC(=O)Nc2ccc(C)cc2Cl)c1=O | -9.25 |  | 
31 | CCCN(CCC)CCNC(=O)c1ccc2c(c1)NC(=O)C(CS(=O)(=O)Cc1cccc(Br)c1)N2 (stereo not drawn) | -1.96 |  | 
32 | CC(C)Cn1c(=O)c2ccccc2n2c(CCC(=O)N3CCN(c4cccc(Cl)c4)CC3)nnc12 | -8.58 |  | 
33 | CC(=O)c1ccc(NC(c2ccc(F)cc2)c2nnc(-c3ccccc3)o2)cc1 (stereo not drawn) | -9.83 |  | 
34 | C/C=C(\C)C(=O)N1CC2(CC(c3cccc(NC(=O)CCCCC)c3)=NO2)C[C@@H]1C(N)=O (stereo partly drawn) | -20.1 |  | 
35 | Cc1cccc(N2CCN(c3c(CN4CCCC4)c(=O)oc4ccccc34)CC2)c1C | 1.96 |  | 
36 | COc1cc(C(CC(=O)NCCC(C)C)N2Cc3ccccc3C2=O)cc(OC)c1OC (stereo not drawn) | -9.14 |  | 
37 | O=C(NCCCO)C(=O)Nc1c2c(nn1-c1ccccc1)CSC2 | 13.6 |  | 
38 | CCC1CN(S(=O)(=O)c2cc(-c3cc(C)no3)ccc2C)c2cc(C)ccc2O1 (stereo not drawn) |  | inactive | 
39 | O=C(NCc1ccc2c(c1)CCN2C(=O)c1ccccc1)c1ccccc1 | -1.54 |  | 
40 | CCN(Cc1ccccc1)C(=O)c1cn(-c2cccc(OC)c2)c(=O)c2ccccc12 | 4.13 |  | 
41 | CCOC(=O)c1oc2ccc(S(=O)(=O)n3nc(-c4ccccc4OC)cc3N)cc2c1C | -7.27 |  | 
42 | CCOc1cccc(NC(=O)CSc2ncc(-c3ccc(Cl)cc3)[nH]2)c1 | 3.11 |  | 
43 | Nc1ccc2nc3c(=O)[nH]c(=S)[nH]c3nc2c1 |  |  | 2.51 µM (active)
44 | CCOc1ccc(OCC)c(NC(=O)CN(c2ccc(C)cc2)S(=O)(=O)c2c(C)n[nH]c2C)c1 | -0.327 |  | 
45 | COC(=O)c1c(NC(=O)CCCOc2ccccc2)sc2c1CCC(C)C2 (stereo not drawn) | 9.76 |  | 
46 | COc1ccccc1C1C(C(=O)N2CCCCC2)=C(C)Nc2nc3ccccc3n21 (stereo not drawn) | -1.37 |  | 
47 | Cc1cccc(NC(=O)CSc2ncc(-c3ccccc3)[nH]2)c1C | 5.88 |  | 
48 | COc1cc(NS(=O)(=O)c2ccc3c(c2)OCC(C(=O)N2CCCC2)O3)cc(OC)c1 (stereo not drawn) | -5.79 |  | 
